Results published in PubChem BioAssay (NCI).
This is part of a sample that, as a whole, favours compounds with a hit. Of some 83,000 tested, about 20% had one in any assay.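 Single-concentration screen, 48 h exposure, 96-well plates. Endpoint: percent growth. Below 10 = active.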 Values without a mark were called inactive. Calls of active or inactive are those of the source.

The molecules below were run on NCI-H23 lung (assay: NCI-60 one-dose screen, 48 h (100 = growth as untreated, 0 = no growth, -100 = all killed)). Settings: 10 µM unless noted.
Experimental: Growth inhibition of the NCI-H23 human Non-Small Cell Lung tumor cell line is measured as a screen for anti-cancer activity. Cells are grown in 96 well plates and exposed to the test compound for 48 hours. Compounds are tested at a single concentration, which is 10^-5 M for most compounds. The reported endpoint is percent growth (GI% or GIPRCNT), where numbers from 0 - 100% represent growth inhibition, and numbers from -100% - 0 represent cell death. For example, a value of 40 represents 60% growth inhibition. A value of 0 means no net growth occurred over the course of the experiment. A value of -40 indicates 40% of cells at the beginning of the experiment died by the end of the experiment. A value of -100 means all cells are dead at the end of the experiment.
NCI-60 Human Tumor Cell Lines Screen was performed using the standard one-dose NCI protocol, which is described in more detail at https://dtp.cancer.gov/discovery_development/nci-60/default.htm.
Compounds with GIPRCNT values below 10 were considered active. Activity score was based on GIPRCNT using the following formula: […]
Score is 0 for GIPRCNT values of 100 or above, 50 for GIPRCNT values of 0, and 100 for GIPRCNT values of -100.

Compared with `CCCCCCCSc1ncnc2[nH]ncc12`, `CCSc1ncc(Br)c(Sc2nc(N)nc3nc[nH]c23)n1` is lower in growth: 93.9% for the first, 37.9% for the second.

Going from `N#CC1c2ccccc2C=CN1C(=O)N(c1ccccc1)c1ccccc1` (stereo not given) to `c1ccc(Nc2ccc(Nc3nc(-c4ccccc4)nc4ccccc34)cc2)cc1`, the growth rises from 66.6% to 86.9%.

Compared with `CC(=O)[C@H]1CC[C@H]2[C@@H]3C[C@H](C)C4=CC(=O)CC[C@]4(C)[C@H]3C(=O)C[C@]12C`, `C[C@]12CCC(=O)C=C1CC[C@H]1[C@@H]3C[C@@H](O)[C@](O)(C(=O)CO)[C@@]3(C)C[C@H](O)[C@@]12F` is higher in growth: 102% for the first, 110% for the second.

Compared with `COC(=O)C1CCN(S(=O)(=O)c2ccc(-c3ccccc3)cc2)CC1`, `N#Cc1c(-c2ccccc2)cc(-c2ccccc2)n(CCC(=O)O)c1=O` is lower in growth: 97.7% for the first, 72.9% for the second.

First: CCCCN=C(N)c1ccc(OCCSCCOc2ccc(C(N)=NCCCC)cc2)cc1
Second: O=C(COc1ccc(/C=C2\Oc3ccc4ccccc4c3C2=O)cc1)c1ccc(Cl)cc1
The growth of the first is lower: 40.4% for the first, 98.2% for the second.

First: COc1cc(OC)c2c(c1Cl)O[C@]1(C2=O)C(OCc2ccccc2)=CC(=O)C[C@H]1C
Second: COc1cc2c(cc1OC)C(=O)/C(=C/c1cccc(OCC(=O)c3ccccc3)c1)C2
The growth of the first is lower: 20.9% for the first, 90.8% for the second.

Going from `C[C@H]1c2cccc(O)c2C(O)=C2C(=O)[C@]3(O)C(O)=C(C(N)=O)C(=O)[C@@H](N(C)C)[C@@H]3[C@@H](O)[C@@H]21` to `COc1cc(/C=C/C(=O)c2c(C)n([O-])c3ccc(Cl)cc3[n+]2=O)cc(OC)c1OC`, the growth rises from 41.5% to 81.7%.

Compared with `CN(C)CCC(=O)Nc1ccc(-n2cc(-c3cccc(NC(=S)Nc4cccc(-c5cn(-c6ccc(NC(=O)CCN(C)C)cc6)nn5)c4)c3)nn2)cc1`, `c1ccc(COc2ccc(Nc3ncnc4c3cnn4-c3ccccc3)cc2)cc1` is higher in growth: 89.1% for the first, 109% for the second.

Compared with `O=C1/C(=C\c2coc3ccccc3c2=O)c2ccccc2N1c1c(Cl)cccc1Cl`, `CC1c2ccccc2-c2ccccc2N1C` (stereo not given) is higher in growth: 55.4% for the first, 105% for the second.

Going from `Cc1ncc(C(=O)Nc2ccc(CN3CCN(C)CC3)c(C(F)(F)F)c2)cc1C#Cc1cncc2ncccc12` to `O=c1ncc(-c2ccc(C(F)(F)F)cc2)c(NC2CCCCCC2)[nH]1`, the growth rises from 45.7% to 64.9%.

First: CN(C)c1ncnc2c1ncn2C1CCCCO1 (stereo not given)
Second: CC(C)=CCCC(C)c1ccc(C)c2c1OCN(CC1CCNCC1)C2 (stereo not given)
The growth of the first is higher: 101% for the first, 81.9% for the second.

Compared with `N#CC(C#N)C(C#N)C#N`, `CCOC(=O)/C(=C/CC/C(C)=C/CC/C(C)=C/CCc1ccoc1)CC(=O)N1CCCCC1` is lower in growth: 97.7% for the first, 66.4% for the second.

Compared with `CCN(CC)c1ccc(/C=C/C(=O)c2cccc(NS(C)(=O)=O)c2)cc1`, `CCOc1cc(/C=C/C(=O)CC(=O)/C=C/c2ccc(OC(=O)CNc3nc4ccc(OC)cc4s3)c(OCC)c2)ccc1OC(=O)CNc1nc2ccc(OC)cc2s1` is higher in growth: 18.7% for the first, 55.7% for the second.

Going from `CCOC(=O)CNC(=O)C1(NC(=O)CNC(=O)OCc2ccccc2)CCCC1` to `COc1cc(/C=C/C(=O)C(C(=O)/C=C/c2ccc(OC(=O)CCNc3nnc(C)s3)c(OC)c2)C(=O)CCNc2nnc(C)s2)ccc1OC(=O)CCNc1nnc(C)s1`, the growth falls from 105% to 11.9%.

First: Nc1ccn(C2O[C@H](CO)[C@@H](O)[C@@H]2O)c(=O)n1 (stereo not given in full)
Second: CCSc1nc(-c2ccco2)n2nc(-c3ccco3)cc2n1
The growth of the first is lower: 28.2% for the first, 93.5% for the second.

Compared with `Cc1ccc2nc(-c3ccc(N(C)C)c(Br)c3)cn2c1`, `Cc1[nH]ccc2cc3nc4ccccc4c3cc12` is lower in growth: 92% for the first, 39.4% for the second.

Compared with `c1ccc(N2c3nc4ccccc4cc3Sc3cc4ccccc4nc32)nc1`, `CC1CC=CCC1C1OCC(C)(C)CO1` (stereo not given) is higher in growth: 93.7% for the first, 108% for the second.

In the case of `C=CCN(/C=C/CN(CC=C)CC=C)CC=C`, the growth is reported as 108%.

For `COc1cc(/C=C2\CN(S(=O)(=O)c3ccc(C)cc3)C/C(=C\c3cc(CN4CCOCC4)c(O)c(OC)c3)C2=O)cc(CN2CCOCC2)c1O`, the growth was -57.1% (active).
For `COC(=O)[C@H](CCCCNC(=O)OCc1ccccc1)NC(=O)[C@@H](NC(=O)Nc1cc(C(F)(F)F)cc(C(F)(F)F)c1)C(C)C`, the growth was -45.6% [100 µM] (active).
`O=c1c2c(=NCCCN3CCCC3)cc3c(=O)n(CCCN4CCCC4)c(=O)c4c(NCCCN5CCCC5)cc(c(O)n1CCCN1CCCC1)c2c4-3` was tested, and the growth was -2.37% (active).

`COc1ccc(Oc2ccccc2NC(=O)CNC(=O)c2cccc3ccccc23)cc1` was tested, and the growth was 36.7% [5 µM].

For `CNc1nc(NC2CCCC2)nc(Sc2ccc(OC)cc2)n1`, the growth was 39.4% [100 µM].
